# Source: PubChem BioAssay (NCATS)
# Records with an inconclusive call do not appear. A number with no mark means an inactive call. Active and inactive are the calls of the source. Calls come from the whole dose curve; as a rule, active = well fitted curve in the direction sought with a large enough effect; inconclusive = small, poorly fitted or top-dose-only effect, or another doubt; inactive = no such curve, though single readings can be large; an effect the other way counts as inactive or inconclusive.
# Experiments:
# [1] = Quantitative High-Throughput drug screen in 47 multiple myeloma cell lines against the NCATS MIPE library collection: KMS20_JCRB cell viability assay (AID 1918973); note: nearly all actives have a fitted effect of over 45% in size
# Summary of the method: (§1)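 CellTiter-Glo luminescence (ATP) after 48 h compound exposure, 37C/5% CO2; 500 cells/well; MIPE 4.0 approved/investigational drugs pinned in; DMSO = 100%, media only = 0% viability.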
# [2] = Quantitative High-Throughput drug screen in 47 multiple myeloma cell lines against the NCATS MIPE library collection: KMS26_JCRB cell viability assay (AID 1918975); note: nearly all actives have a fitted effect of over 45% in size
# Summary of the method: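 qHTS of the MIPE 4.0 collection: 500 myeloma cells/well, 48 h drug exposure at 37C in 5% CO2, then CellTiter-Glo for 5 min at room temperature before luminescence reading.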
# [3] = Quantitative High-Throughput drug screen in 47 multiple myeloma cell lines against the NCATS MIPE library collection: MMM1_PLB cell viability assay (AID 1918976); note: nearly all actives have a fitted effect of over 35% in size
# Summary of the method: (§2)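 ATP-based CellTiter-Glo luminescence after 48 h drug exposure (37 °C, 5% CO2) of 500 myeloma cells per well. DMSO-only wells set 100% viability, media-only wells 0%; MIPE 4.0 library added by pin tool.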
# [4] = Quantitative High-Throughput drug screen in 47 multiple myeloma cell lines against the NCATS MIPE library collection: MOLP8_DSMZ cell viability assay (AID 1918977); note: nearly all actives have a fitted effect of over 45% in size
# Summary of the method: as §2
# [5] = Quantitative High-Throughput drug screen in 47 multiple myeloma cell lines against the NCATS MIPE library collection: NCIH929_DSMZ cell viability assay (AID 1918978); note: nearly all actives have a fitted effect of over 35% in size
# Summary of the method: as §2
# [6] = Quantitative High-Throughput drug screen in 47 multiple myeloma cell lines against the NCATS MIPE library collection: OCIMY1_PLB cell viability assay (AID 1918979); note: nearly all actives have a fitted effect of over 35% in size
# Summary of the method: as §2
# [7] = Quantitative High-Throughput drug screen in 47 multiple myeloma cell lines against the NCATS MIPE library collection: MM1S_ATCC cell viability assay (AID 1918980); note: nearly all actives have a fitted effect of over 45% in size
# Summary of the method: as §2
# [8] = Quantitative High-Throughput drug screen in 47 multiple myeloma cell lines against the NCATS MIPE library collection: MM1R_ATCC cell viability assay (AID 1918981); note: nearly all actives have a fitted effect of over 35% in size
# Summary of the method: as §2
# [9] = Quantitative High-Throughput drug screen in 47 multiple myeloma cell lines against the NCATS MIPE library collection: LP1_DSMZ cell viability assay (AID 1918982); note: nearly all actives have a fitted effect of over 35% in size
# Summary of the method: as §2
# [10] = Quantitative High-Throughput drug screen in 47 multiple myeloma cell lines against the NCATS MIPE library collection: KMS28PE_JCRB cell viability assay (AID 1918983); note: nearly all actives have a fitted effect of over 35% in size
# Summary of the method: as §2
# [11] = Quantitative High-Throughput drug screen in 47 multiple myeloma cell lines against the NCATS MIPE library collection: L363_DSMZ cell viability assay (AID 1918984); note: nearly all actives have a fitted effect of over 40% in size
# Summary of the method: as §2
# [12] = Quantitative High-Throughput drug screen in 47 multiple myeloma cell lines against the NCATS MIPE library collection: KMS34_JCRB cell viability assay (AID 1918985); note: nearly all actives have a fitted effect of over 40% in size
# Summary of the method: as §2
# [13] = Quantitative High-Throughput drug screen in 47 multiple myeloma cell lines against the NCATS MIPE library collection: OCIMY7_PLB cell viability assay (AID 1918987); note: nearly all actives have a fitted effect of over 65% in size
# Summary of the method: as §2
# [14] = Quantitative High-Throughput drug screen in 47 multiple myeloma cell lines against the NCATS MIPE library collection: OCIMY5_PLB cell viability assay (AID 1918988); note: nearly all actives have a fitted effect of over 65% in size
# Summary of the method: as §2
# [15] = Quantitative High-Throughput drug screen in 47 multiple myeloma cell lines against the NCATS MIPE library collection: OPM1_PLB cell viability assay (AID 1918989); note: nearly all actives have a fitted effect of over 40% in size
# Summary of the method: as §2
# [16] = Quantitative High-Throughput drug screen in 47 multiple myeloma cell lines against the NCATS MIPE library collection: SKMM1_PLB cell viability assay (AID 1919863); settings: SKMM1 myeloma viability, CellTiter-Glo ATP, 48 h; viability: stronger effect = lower value; note: nearly all actives have a fitted effect of over 35% in size
# Summary of the method: as §2
# [17] = Quantitative High-Throughput drug screen in 47 multiple myeloma cell lines against the NCATS MIPE library collection: U266_ATCC cell viability assay (AID 1919864); note: nearly all actives have a fitted effect of over 35% in size
# Summary of the method: as §2
# [18] = Quantitative High-Throughput drug screen in 47 multiple myeloma cell lines against the NCATS MIPE library collection: XG6_PLB cell viability assay (AID 1919865); note: nearly all actives have a fitted effect of over 40% in size
# Summary of the method: as §2
# [19] = Quantitative High-Throughput drug screen in 47 multiple myeloma cell lines against the NCATS MIPE library collection: XG1_PLB cell viability assay (AID 1919866); note: nearly all actives have a fitted effect of over 35% in size
# Summary of the method: as §2
# [20] = Quantitative High-Throughput drug screen in 47 multiple myeloma cell lines against the NCATS MIPE library collection: KMS21BM_JCRB cell viability assay (AID 1918974); settings: ATP luminescence, 48 h; viability: at 45.8 µM (top of the series) unless noted
# Summary of the method: as §1
# Potency is the fitted concentration of half-maximal effect.
structure (smiles),measurement,setting,value
CCc1c2c(nc3ccc(O)cc13)-c1cc3c(c(=O)n1C2)COC(=O)[C@]3(O)CC,Potency,[1],0.118 µM (active)
same,Potency,[2],2.35 µM (active)
same,Potency,[3],0.833 µM (active)
same,Potency,[4],0.166 µM (active)
same,Potency,[5],0.0469 µM (active)
same,Potency,[6],0.59 µM (active)
same,Potency,[7],0.0118 µM (active)
same,Potency,[8],0.0118 µM (active)
same,Potency,[9],0.662 µM (active)
same,Potency,[10],0.166 µM (active)
same,Potency,[11],0.59 µM (active)
same,Potency,[12],0.264 µM (active)
same,Potency,[13],0.001 µM (active)
same,Potency,[14],1.18 µM (active)
same,Potency,[15],0.935 µM (active)
same,Potency,[16],0.469 µM (active)
same,Potency,[17],0.743 µM (active)
Cc1cc(CN2CCN(c3c(Br)cnc4nc(-c5ccc(N6CCN(C)CC6)cc5)[nH]c34)CC2)no1,Potency,[1],2.35 µM (active)
same,Potency,[2],7.43 µM (active)
same,Potency,[3],23.5 µM (active)
same,Potency,[4],7.43 µM (active)
same,Potency,[5],2.35 µM (active)
same,Potency,[6],14.8 µM (active)
same,Potency,[7],5.9 µM (active)
same,Potency,[8],13.2 µM (active)
same,Potency,[9],26.4 µM (active)
same,Potency,[10],20.9 µM (active)
same,Potency,[12],5.9 µM (active)
same,Potency,[13],1.05 µM (active)
same,Potency,[14],7.43 µM (active)
same,Potency,[15],4.18 µM (active)
same,Potency,[16],10.5 µM (active)
same,Potency,[17],16.6 µM (active)
same,Potency,[18],2.35 µM (active)
same,Potency,[19],2.09 µM (active)
CC(C)c1cnn2c(NCc3ccccc3)cc(N[C@@H](CO)[C@H](O)CO)nc12,Potency,[1],0.235 µM (active)
same,Potency,[2],0.296 µM (active)
same,Potency,[3],0.332 µM (active)
same,Potency,[4],0.166 µM (active)
same,Potency,[5],0.166 µM (active)
same,Potency,[6],0.418 µM (active)
same,Potency,[7],0.235 µM (active)
same,Potency,[8],0.235 µM (active)
same,Potency,[9],0.264 µM (active)
same,Potency,[10],0.296 µM (active)
same,Potency,[11],0.148 µM (active)
same,Potency,[12],0.662 µM (active)
same,Potency,[13],0.235 µM (active)
same,Potency,[14],0.235 µM (active)
same,Potency,[15],0.235 µM (active)
same,Potency,[16],0.372 µM (active)
same,Potency,[17],0.296 µM (active)
same,Potency,[18],0.235 µM (active)
same,Potency,[19],0.264 µM (active)
CCN(CC)CCNC(=O)c1ccc2nc(-c3ccccc3)c(-c3ccc(CN4CCC(n5c(=O)[nH]c6ccccc65)CC4)cc3)nc2c1,Potency,[1],0.296 µM (active)
same,Potency,[20],1.18 µM (active)
same,Potency,[2],14.8 µM (active)
same,Potency,[3],26.4 µM (active)
same,Potency,[4],16.6 µM (active)
same,Potency,[6],20.9 µM (active)
same,Potency,[8],20.9 µM (active)
same,Potency,[9],18.7 µM (active)
same,Potency,[10],23.5 µM (active)
same,Potency,[11],0.418 µM (active)
same,Potency,[12],20.9 µM (active)
same,Potency,[13],1.05 µM (active)
same,Potency,[14],10.5 µM (active)
same,Potency,[15],0.743 µM (active)
same,Potency,[16],20.9 µM (active)
same,Potency,[17],8.33 µM (active)
same,Potency,[18],0.296 µM (active)
same,Potency,[19],0.59 µM (active)
Cc1ccc(C(N)=O)cc1Nc1nccc(-c2cn(C(C)C)c3cnccc23)n1,Potency,[1],4.18 µM (active)
same,Potency,[20],0.935 µM (active)
same,Potency,[2],10.5 µM (active)
same,Potency,[3],16.6 µM (active)
same,Potency,[4],4.69 µM (active)
same,Potency,[8],8.33 µM (active)
same,Potency,[9],8.33 µM (active)
same,Potency,[10],13.2 µM (active)
same,Potency,[11],2.64 µM (active)
same,Potency,[12],6.62 µM (active)
same,Potency,[13],0.935 µM (active)
same,Potency,[14],7.43 µM (active)
same,Potency,[15],7.43 µM (active)
same,Potency,[16],16.6 µM (active)
same,Potency,[17],8.33 µM (active)
same,Potency,[18],2.64 µM (active)
same,Potency,[19],3.72 µM (active)
C[C@]1(CO)CN(c2cc(C(=O)Nc3ccc4c(c3)-c3c(c(C(N)=O)nn3-c3ccc(F)cc3)CC4)c(Cl)cn2)C[C@@]1(C)CO,Potency,[1],5.26 µM (active)
same,Potency,[20],5.26 µM (active)
same,Potency,[3],14.8 µM (active)
same,Potency,[5],9.35 µM (active)
same,Potency,[6],inactive
same,Potency,[7],14.8 µM (active)
same,Potency,[8],8.33 µM (active)
same,Potency,[13],1.87 µM (active)
same,Potency,[14],8.33 µM (active)
same,Potency,[15],3.72 µM (active)
same,Potency,[17],18.7 µM (active)
same,Potency,[18],4.18 µM (active)
same,Potency,[19],14.8 µM (active)
O=C(O)[C@H](Cc1c[nH]c2ccccc12)N1C(=O)c2ccccc2C1=O,Potency,[1],inactive
same,Potency,[20],inactive
same,Potency,[2],inactive
same,Potency,[4],inactive
same,Potency,[6],inactive
same,Potency,[7],42.9 µM (active)
same,Potency,[9],inactive
same,Potency,[10],inactive
same,Potency,[12],inactive
same,Potency,[13],30.3 µM (active)
same,Potency,[14],inactive
same,Potency,[15],inactive
same,viability,[16],111%
Cc1ccc(C(=O)Nc2cccc(C(F)(F)F)c2)cc1-c1ccc2nc(NCCN3CCOCC3)ncc2c1,Potency,[1],1.66 µM (active)
same,Potency,[20],1.66 µM (active)
same,Potency,[3],14.8 µM (active)
same,Potency,[4],3.32 µM (active)
same,Potency,[6],18.7 µM (active)
same,Potency,[7],16.6 µM (active)
same,Potency,[9],18.7 µM (active)
same,Potency,[10],14.8 µM (active)
same,Potency,[11],1.05 µM (active)
same,Potency,[12],9.35 µM (active)
same,Potency,[13],0.935 µM (active)
same,Potency,[14],14.8 µM (active)
same,Potency,[15],7.43 µM (active)
same,Potency,[16],16.6 µM (active)
same,Potency,[17],14.8 µM (active)
same,Potency,[18],3.32 µM (active)
same,Potency,[19],4.69 µM (active)
Cc1cc(Nc2cc(N3CCN(C)CC3)nc(C=Cc3ccccc3)n2)n[nH]1,Potency,[1],4.29 µM (active)
same,Potency,[2],21.5 µM (active)
same,Potency,[3],30.3 µM (active)
same,Potency,[4],9.59 µM (active)
same,Potency,[5],6.79 µM (active)
same,Potency,[6],5.4 µM (active)
same,Potency,[7],17.1 µM (active)
same,Potency,[8],13.6 µM (active)
same,Potency,[9],34 µM (active)
same,Potency,[10],13.6 µM (active)
same,Potency,[12],5.4 µM (active)
same,Potency,[13],0.605 µM (active)
same,Potency,[14],4.81 µM (active)
same,Potency,[15],3.82 µM (active)
same,Potency,[16],42.9 µM (active)
same,Potency,[17],38.2 µM (active)
same,Potency,[18],9.59 µM (active)
same,Potency,[19],4.81 µM (active)
